In PubChem BioAssay:
The source made the active and inactive calls. No rule for the calls is given here.

These compounds were tested against Pantothenate synthetase (Mycobacterium tuberculosis (strain ATCC 25618 / H37Rv)) (UniProt P9WIL5) (assay: Recombinant Mtb pantothenate synthetase (PanC) inhibitors, coupled enzyme, confirmatory (AID 375;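 also: 0% = full reaction with vehicle and 100% = no enzyme background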)). Settings: coupled enzyme assay; at 10 µM, stronger effect = higher value.
Chain of Pantothenate synthetase (Mycobacterium tuberculosis (strain ATCC 25618 / H37Rv)) (P9WIL5 whole entry, looked up): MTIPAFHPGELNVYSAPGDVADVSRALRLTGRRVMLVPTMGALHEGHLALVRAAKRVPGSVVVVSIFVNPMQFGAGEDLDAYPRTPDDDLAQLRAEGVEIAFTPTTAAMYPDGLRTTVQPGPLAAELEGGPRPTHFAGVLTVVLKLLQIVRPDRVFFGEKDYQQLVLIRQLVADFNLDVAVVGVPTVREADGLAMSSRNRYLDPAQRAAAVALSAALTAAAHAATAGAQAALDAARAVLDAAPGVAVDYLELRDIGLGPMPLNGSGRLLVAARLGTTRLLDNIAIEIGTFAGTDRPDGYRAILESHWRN
In the case of `CCCNS(=O)(=O)c1ccc(OCC(=O)NCc2ccco2)cc1`, the inhibition was 2% (inactive). For `Clc1ccccc1OCc1nn2c(-c3ccncc3)nnc2s1`, the inhibition was 0% (inactive). `CCSC1=C(C#N)C(c2cccc(OC)c2)CC(=O)N1` (stereo not given) was tested, and the inhibition was 6% (inactive). `COc1cc2c(cc1OC)C(c1ccccc1O)N(C1CC(=O)N(c3ccccc3)C1=O)CC2` (stereo not given) was tested, and the inhibition was 0% (inactive). In the case of `Cc1nc(C)n(C(C)CC(=O)O)n1` (stereo not given), the inhibition was 0% (inactive). With `O=C(CCCOc1ccccc1)N1CCN(c2ccccn2)CC1` the inhibition was 3% (inactive). For `CC(C)CCN(C)C1CCN(S(=O)(=O)c2ccc(F)cc2)CC1`, the inhibition was 0% (inactive). In the case of `Cc1nnc(SCC(=O)N2CCC(C(N)=O)CC2)s1`, the inhibition was 0% (inactive). `CCCS(=O)(=O)N1CCCC(C(=O)NC(C)c2ccc3c(c2)OCCO3)C1` (stereo not given) was tested, and the inhibition was 3% (inactive). `CCOC(=O)Cn1ncc(-c2ccccc2)c1N` was tested, and the inhibition was 6% (inactive). In the case of `CCOC(=O)N1CCN(C(=O)c2cccn3c(=O)c4sccc4nc23)CC1`, the inhibition was 0% (inactive). `CCCn1c(NC(=O)C2COc3ccccc3O2)nc2ccccc21` (stereo not given) was tested, and the inhibition was 0% (inactive). For `Cc1cc(NC(=O)Cc2cn3ccsc3n2)n(-c2ccccc2)n1`, the inhibition was 1% (inactive). `CCOc1ccc(S(=O)(=O)n2c(C)nc3ccccc32)cc1` was tested, and the inhibition was 0% (inactive). `CCCC(=O)Nc1ccc(C(=O)O)cc1NC(=O)CCC` was tested, and the inhibition was 0% (inactive). In the case of `O=C(Nc1ccc2c(c1)OCCO2)C1CCCN1S(=O)(=O)c1cccc2cccnc12` (stereo not given), the inhibition was 0% (inactive). `C=CCn1c(=S)[nH]c2nc3c(cc2c1=O)COC(C)(C)C3` was tested, and the inhibition was 16% (inactive). For `Cc1csc(NC(=O)c2cccs2)n1`, the inhibition was 0% (inactive). In the case of `O=C(NCc1ccco1)c1csc(Nc2ccccc2Cl)n1`, the inhibition was 0% (inactive). With `Cc1ccc(C2Nc3ccccc3-c3nc4ccccc4n32)o1` (stereo not given) the inhibition was 0% (inactive). With `Nc1ccc(S(=O)(=O)Nc2ccccn2)cc1` the inhibition was 0% (inactive). `CCOC(=O)N1CCN(C(=O)COc2ccc(S(=O)(=O)NC(C)C)cc2)CC1` was tested, and the inhibition was 0% (inactive). `COc1ccc(S(=O)(=O)NCCOc2ccccc2)cc1OC` was tested, and the inhibition was 0% (inactive). With `CCCNC(=O)Nc1ccccc1C(=O)Nc1ccc(OC)cc1` the inhibition was 2% (inactive). With `CN1CCCc2cc(C#N)c(=O)[nH]c21` the inhibition was 5% (inactive). `CC[C@H](C)C(=O)O[C@H]1C[C@@H](C)C=C2C=C[C@H](C)[C@H](CC[C@@H]3C[C@@H](O)CC(=O)O3)[C@H]21` was tested, and the inhibition was 5% (inactive). In the case of `Cn1c(=O)[nH]c2cc3ccccc3cc21`, the inhibition was 0% (inactive). In the case of `COCCCn1nnnc1SCC(=O)Nc1nc(C)c(C)s1`, the inhibition was 0% (inactive). For `COC(=O)[C@@H](NC(=O)NCc1ccccc1Cl)C(C)C`, the inhibition was 0% (inactive). In the case of `CS(=O)(=O)N(CC(=O)Nc1ccc2c(c1)OCCO2)Cc1ccccc1`, the inhibition was 2% (inactive). With `Cn1c(=O)[nH]c(=O)c2c1nc(N1CCc3ccccc3C1)n2CCSc1nc2ccccc2s1` the inhibition was 4% (inactive). In the case of `CCOc1cc(C2c3c(n[nH]c3C)C(=O)N2c2ccc(Br)cc2)ccc1O` (stereo not given), the inhibition was 0% (inactive). For `CCN(CC)CCCNS(=O)(=O)c1ccc(OC)cc1`, the inhibition was 3% (inactive). `CCCCCSc1nc2c(cnn2-c2ccccc2)c(=O)[nH]1` was tested, and the inhibition was 11% (inactive). `Cn1c(CCCNC(=O)c2ccccc2)nc2ccccc21` was tested, and the inhibition was 2% (inactive). With `CCCCc1nc(NCCNC(=O)c2ccco2)c(C#N)c2c1CSC(C)(C)C2` the inhibition was 3% (inactive). With `COc1cc(C2C(C#N)=C(N)OC3=C2C(=O)CC(C)(C)C3)ccc1OC(=O)N1CCOCC1` (stereo not given) the inhibition was 5% (inactive). `COc1ccc(N2CCN(CCCNS(=O)(=O)c3c(C)noc3/C=C/N(C)C)CC2)cc1` was tested, and the inhibition was 15% (inactive). `CC1CCCN(C(=O)CN2C(=O)c3ccccc3C2=O)C1` (stereo not given) was tested, and the inhibition was 3% (inactive). `C=CCn1c2ccccc2c2nnc(SCC(=O)NC(C(=O)OC)C(C)C)nc21` (stereo not given) was tested, and the inhibition was 4% (inactive).
